From PubChem BioAssay (NCATS)
Inconclusive results are not listed. A number with no mark means an inactive call. The source made the active and inactive calls. Calls come from the whole dose curve; as a rule, active = well fitted inhibition curve with a large enough effect; inconclusive = small, poorly fitted or top-dose-only effect; inactive = no such curve, though single readings can be large or run the other way.

Experiment: qHTS assay to identify inhibitors of the type 1 interferon - major histocompatibility complex class I in skeletal muscle: Counter screen cell viability and HiBit confirmation (AID 1347412); note: nearly all actives have a fitted effect of over 60% in size
Settings: iHSKM muscle cells + IFN-b, HiBiT or CellTiter-Glo, 24 h; HiBiT
Description: Assay Submitter (PI): Travis B. Kinder Ph.D. & James Inglese Ph.D. Assay Development and Screening Technology Laboratory (ADST) National Center for Advancing Translational Sciences (NCATS), Rockville, MD National Institute of Health (NIH), Bethesda, Maryland Idiopathic inflammatory myopathies, collectively referred to as myositis, are a group of rare autoimmune diseases characterized by skeletal muscle inflammation, weakness, and usually accompanied by systemic pathologies of the skin, lungs, or vasculature. Current immunosuppressive therapies and glucocorticoids are often not curative and are accompanied by harsh side effects, especially in children with juvenile myositis. We initiated a drug repurposing and development program to identify more targeted, less toxic therapeutics to treat myositis. Although its cause is not known, muscle from a subset of patients have an abundance of the inflammatory type 1 interferon (IFN) and a down-stream product major histocompatibility complex class I (MHC class I), which are both thought to contribute to damage and weakness. We conducted quantitative high throughput screening on 6,576 compounds (4,679 unique) through a series of cell-based assays to identify those that inhibit the IFN-stimulated expression of MHC class I in muscle precursor cells (myoblasts). The compound identification and evaluation strategy utilized a primary screen with reporter-tagged MHC class I in genome-engineered myoblasts, ATP content counter screen for viability, HLA-ABC immunofluorescence secondary screen, and HLA-B RT-qPCR tertiary screen. The primary screen utilized CRISPR/Cas9 genome-engineering of immortalized human myoblasts, C25cl48, where a pro-luminescent reporter HiBit was fused to the C-terminus of endogenous MHC class I allele HLA-B*08:01 (HLA-B HiBit myoblasts). HiBit is an 11 amino acid fragment of NanoLuc luminescent reporter (Promega Corporation), and when complexed to the larger LgBit fragment, the reconstituted enzyme produces light in the presence of furimazine substrate (Schwinn et al., 2018). Briefly, HLA-B HiBit myoblasts were plated into 1536-well plates, treated with 4.0 ng/ml human IFN-beta and 650 inhibitory compounds identified from primary screening in a 12-point, 1:3 titration with a high final concentration of 46 uM. Compounds were pinned into duplicate plates, with one for HiBit confirmation and one for ATP content viability assay. After 24 hrs of treatment, cells were assayed by either Nano-Glo HiBiT Lytic Detection System (Promega) or CellTiter Glo (Promega), and luminescence measured by a ViewLux 1430 Ultra HTS (Perkin Elmer). References: Schwinn MK, Machleidt T, Zimmerman K, Eggers CT, Dixon AS, Hurst R, Hall MP, Encell LP, Binkowski BF, Wood K V. 2018. CRISPR-Mediated Tagging of Endogenous Proteins with a Luminescent Peptide. ACS Chem Biol 13:467-474. doi:10.1021/acschembio.7b00549
PROTOCOL TABLE (as described by Inglese et al., 2007) SEQUENCE No. (e.g., 1, 2, 3, etc.); […] (e.g., Cells, Incubation, Reagent, etc.); VALUE; DESCRIPTION 1a; Cells; 5 uL; Use a Multidrop Combi (Thermo Scientific) to seed 300 cells/well into 16 Greiner 1536 well white/solid bottom, high base, TC plates in 5 ul/well of iHSKM growth medium (GM) without dexamethasone into columns 1+2. Add metal lids with gas-exchange holes 1b; Cells; 5 uL; Use a Multidrop Combi (Thermo Scientific) to seed 300 cells/well into 16 Greiner 1536 well white/solid bottom, high base, TC plates in 5 ul/well of iHSKM GM without dexamethasone + 4 ng/ml IFN-b into columns 3 - 48. Add metal lids with gas-exchange holes 2; Incubate; 1 hr; Incubate at 37 C, 5% CO2, 95% RH 3; Compounds; 23 nl; Use Pin Tool (Wako) to transfer DMSO control, 92 uM final digitonin cytotoxic control, ruxolitinib IFN-b inhibitor control [High Concentration = 80 uM final, 16-pt, 1:2 in duplicate], and library compounds in DMSO. […]
% is set by controls: 0 for no effect and ±100 for the full control effect; potency is the fitted concentration of half-maximal effect.

Row | SMILES | Potency
1 | CC(=O)Oc1ccccc1C(=O)Nc1ncc([N+](=O)[O-])s1 | 14 µM (active)
2 | CN(C)c1ccc(C(=C2C=CC(=[N+](C)C)C=C2)c2ccc(N(C)C)cc2)cc1 | 9.91 µM (active)
3 | CC(C)C[C@H](NC(=O)[C@H](CCc1ccccc1)NC(=O)CN1CCOCC1)C(=O)N[C@@H](Cc1ccccc1)C(=O)N[C@@H](CC(C)C)C(=O)[C@@]1(C)CO1 | 0.0883 µM (active)

Same assay, conditions: iHSKM muscle cells + IFN-b, HiBiT or CellTiter-Glo, 24 h; HiBiT; at 45.9 µM (top of the series)

Row | SMILES | activity change, negative = inhibition [%]
4 | Oc1c(Cl)cc(Cl)c2cccnc12 | -16.5
5 | O[C@@H](CNC[C@H](O)[C@H]1CCc2cc(F)ccc2O1)[C@@H]1CCc2cc(F)ccc2O1 | 26
6 | CCCCc1oc2ccc(NS(C)(=O)=O)cc2c1C(=O)c1ccc(OCCCN(CCCC)CCCC)cc1 | -10.2
7 | C[C@@H](NCCCc1cccc(C(F)(F)F)c1)c1cccc2ccccc12 | 14
8 | CCC(=O)O[C@]1(C(=O)SCF)[C@H](C)C[C@H]2[C@@H]3C[C@H](F)C4=CC(=O)C=C[C@]4(C)[C@@]3(F)[C@@H](O)C[C@@]21C | -26.7
9 | COc1cc(NCc2ccc3nc(N)nc(N)c3c2C)cc(OC)c1OC | -7.08

Same assay, conditions: iHSKM muscle cells + IFN-b, HiBiT or CellTiter-Glo, 24 h; Viability

Row | SMILES | Potency
10 | CN(C)c1ccc(C(=C2C=CC(=[N+](C)C)C=C2)c2ccc(N(C)C)cc2)cc1 | 9.91 µM (active)
11 | COc1cc2nc(N3CCCN(C)CC3)nc(NC3CCN(Cc4ccccc4)CC3)c2cc1OC | 22.2 µM (active)

Same assay, conditions: iHSKM muscle cells + IFN-b, HiBiT or CellTiter-Glo, 24 h; Viability; at 45.9 µM (top of the series)

Row | SMILES | activity change, negative = inhibition [%]
12 | Oc1c(Cl)cc(Cl)c2cccnc12 | -8.17
13 | CC(=O)Oc1ccccc1C(=O)Nc1ncc([N+](=O)[O-])s1 | -5.7
14 | O[C@@H](CNC[C@H](O)[C@H]1CCc2cc(F)ccc2O1)[C@@H]1CCc2cc(F)ccc2O1 | -9.67
15 | C[C@@H](NCCCc1cccc(C(F)(F)F)c1)c1cccc2ccccc12 | -23.6
16 | COC(=O)Nc1nc2ccc(C(=O)c3ccccc3)cc2[nH]1 | -33.9
17 | CCC(=O)O[C@]1(C(=O)SCF)[C@H](C)C[C@H]2[C@@H]3C[C@H](F)C4=CC(=O)C=C[C@]4(C)[C@@]3(F)[C@@H](O)C[C@@]21C | 10
18 | COc1cc(NCc2ccc3nc(N)nc(N)c3c2C)cc(OC)c1OC | -0.467
19 | COc1cc2ncnc(Nc3cccc(Cl)c3)c2cc1OC | -9.03
20 | CNC(=O)c1cc(Oc2ccc(NC(=O)Nc3ccc(Cl)c(C(F)(F)F)c3)cc2)ccn1 | -24
